From PubChem
LEDGF integ inh: blocks HIV-1 LEDGF/p75-dependent DNA integration | TR-FRET IN-LEDGF/p75 DNA integration, Eu/Cy5 | inhibition, % at 3.7 µM | AID 743269 | actives 0.64% (n = 370,000);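 active = inhibition above the screen-wide mean plus 3 SD, cut at about 13% in these data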;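 also: signal is the Cy5 over europium emission ratio at 671 and 618 nm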
PG9 binder: PG9 antibody binding by small molecule | TR-FRET gp120-PG9 antibody binding | inhibition, % at 6.7 µM | actives 0.43% (n = 360,000) | AID 624416; in the data active = inhibition above about 8.5%
MBD2 inh: blocks human MBD2 binding to methylated DNA | Q9UBB5 | TR-FRET, MBD2 binding to methylated oligonucleotide | inhibition, % at 4.4 µM | actives 0.31% (n = 370,000) | AID 686964; in the data active = inhibition above about 13%
UHRF1 MBD2 ctr: blocks human UHRF1 binding to methylated DNA; actives 0.75% (n = 370,000); inhibition, % at 4.4 µM; Q96T88; AID 687016; UHRF1 binding to methylated oligo, TR-FRET; in the data active = inhibition above about 21%;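 also: UHRF1 SRA domain binding a hemimethylated CpG hairpin DNA probe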
Target sequence (Q96T88 whole entry, looked up, the tested form may be a part): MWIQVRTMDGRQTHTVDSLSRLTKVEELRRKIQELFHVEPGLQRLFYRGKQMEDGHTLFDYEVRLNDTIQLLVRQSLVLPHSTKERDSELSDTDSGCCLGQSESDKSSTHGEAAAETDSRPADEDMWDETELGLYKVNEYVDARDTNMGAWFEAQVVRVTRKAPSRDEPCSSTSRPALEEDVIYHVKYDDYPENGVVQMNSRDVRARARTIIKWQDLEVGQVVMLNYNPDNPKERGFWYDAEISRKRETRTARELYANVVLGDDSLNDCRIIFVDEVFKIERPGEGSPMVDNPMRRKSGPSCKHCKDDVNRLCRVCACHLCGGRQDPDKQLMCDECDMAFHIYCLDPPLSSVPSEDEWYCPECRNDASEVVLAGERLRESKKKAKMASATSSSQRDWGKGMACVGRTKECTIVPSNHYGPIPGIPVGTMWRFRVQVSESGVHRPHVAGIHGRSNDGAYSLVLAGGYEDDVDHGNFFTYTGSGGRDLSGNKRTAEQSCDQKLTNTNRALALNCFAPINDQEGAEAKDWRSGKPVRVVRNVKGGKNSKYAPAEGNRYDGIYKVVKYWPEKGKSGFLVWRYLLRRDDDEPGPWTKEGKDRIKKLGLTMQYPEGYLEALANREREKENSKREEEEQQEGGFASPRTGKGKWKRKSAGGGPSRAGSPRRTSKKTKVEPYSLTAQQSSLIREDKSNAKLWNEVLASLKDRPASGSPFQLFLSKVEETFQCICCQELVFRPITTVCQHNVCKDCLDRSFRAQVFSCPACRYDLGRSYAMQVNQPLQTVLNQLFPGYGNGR
DNMT1 inh: inhibitors of human DNMT1; P26358; DNMT1 molecular beacon, Hinp1I cleavage, fluorescence; inhibition (reported as % activation of signal), % at 10 µM; actives 0.83% (n = 360,000); in the data active = inhibition above about 50%
rCAG RNA binder: binds r(CAG) RNA repeats; inhibition, % at 3 µM; r(CAG) RNA repeat, TO-PRO-1 dye displacement fluorescence; actives 1.3% (n = 370,000);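 active = inhibition above the plate cutoff, the mean of all test compounds on that plate plus 3 SD, cut at about 35% in these data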;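 also: higher means more dye released from RNA so lower well fluorescence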
Of the large screens only hits and unclear results are named; the others gave an inactive call. Most compounds without a hit are left out; they make up all but 3.5% or so of the library.

CC1(NCc2ccc(Cl)cc2)COP(=O)(NCc2ccccc2)OC1 (stereo not given)	none
CC(=O)c1ccc(NC(=O)c2ccc3nc(-c4ccco4)c(-c4ccco4)nc3c2)cc1	DNMT1 inh 123 (no result: LEDGF integ inh, PG9 binder, MBD2 inh, UHRF1 MBD2 ctr, rCAG RNA binder)
Cc1ccc2oc(Nc3nc(-c4ccccc4)cc(=O)[nH]3)nc2c1	UHRF1 MBD2 ctr 75 (no result: DNMT1 inh)
O=C(Nc1nncs1)c1cc2c(s1)CCC2	none
Cc1nnc(SCC(=O)NCc2ccccc2Cl)[nH]c1=O	UHRF1 MBD2 ctr 20.9
C=CCn1c(SCc2c(C)noc2C)nc2sc3c(c2c1=O)CCCC3	none
COc1cc(C(=O)OCC(=O)Nc2c(C)n(C)n(-c3ccccc3)c2=O)c([N+](=O)[O-])cc1OC	UHRF1 MBD2 ctr 32
O=C(CSc1nnc(-c2cccnc2)n1Cc1ccco1)Nc1ccc(Cl)cc1	none (no result: PG9 binder, DNMT1 inh)
CS(=O)(=O)N1CCC(C(=O)Nc2cccc(Cl)c2Cl)CC1	none
CCOc1cc(NC(=O)c2ccco2)c(OCC)cc1NC(=O)CCc1ccccc1OC	LEDGF integ inh 15
COc1ccc(CCNCC(=O)Nc2c(C)cc(C)cc2C)cc1OC	UHRF1 MBD2 ctr 20.8
CN(C)/C=C1\C=C2C(=O)c3ccccc3N2C1=O	DNMT1 inh active
C/C(=N\NC(=O)c1cc(-c2cccc([N+](=O)[O-])c2)n[nH]1)c1ccccc1O	DNMT1 inh 60.1
CCN(c1ccc(C)cc1)S(=O)(=O)c1nnc(NC(=O)c2ccco2)s1	rCAG RNA binder 44
CCn1ncc(S(=O)(=O)NCc2ccccc2Cl)c1C	none
O=C(CSc1nnc(-c2ccc(F)cc2)o1)NC1CCCCC1	UHRF1 MBD2 ctr 35
O=[N+]([O-])c1ccc(Oc2ccc(S(=O)(=O)N3CCOCC3)cn2)cc1	none
COc1ccc2c(CN3CCCCC3)cc(=O)oc2c1	UHRF1 MBD2 ctr 21
COc1cc(/C=C2\SC(=Nc3ccccc3)NC2=O)cc(Cl)c1O	none
COc1ccc(S(=O)(=O)NCc2ccccn2)cc1NC(=O)c1ccccc1	UHRF1 MBD2 ctr 35.5
Cc1cc(C(=O)N/N=C/c2ccc(-c3cccc(Br)c3)o2)n[nH]1	none
O=C(COC(=O)CN1C(=O)c2ccccc2C1=O)Nc1cccc(F)c1	none
CCc1nnc(NC(=O)CN2CCN(C(=O)c3ccccc3)CC2)s1	UHRF1 MBD2 ctr 24
Cc1cc(C)cc(OCC(=O)Nc2ccc(N3CCCC3)cc2)c1	DNMT1 inh 65 (no result: LEDGF integ inh, PG9 binder, MBD2 inh, UHRF1 MBD2 ctr, rCAG RNA binder)
CNC(=O)COC(=O)c1cc(SC)ccc1Cl	UHRF1 MBD2 ctr 26.4
CCCCC1CCC(c2nc(-c3ccccn3)no2)CC1 (stereo not given)	none
COC(=O)C1CCN(C(=O)CN(C)Cc2ccc(C(C)(C)C)cc2)CC1	none
O=C(NCc1ccccc1)C(C1CC1)n1c(-c2cccs2)nc2ccccc21 (stereo not given)	none (no result: DNMT1 inh)
COc1cc(OC)cc(C(=O)NCCCNC(=O)c2ccccn2)c1	none
CNc1ncnc2c1ncn2[C@H]1CN(Cc2ccc3c(c2)OCO3)C[C@@H](CO)O1	none
O=C(CCS(=O)(=O)Cc1ccccc1)Nc1nc2c(s1)CCCC2	LEDGF integ inh 33
CCCOc1ccc(/C=N/Nc2ccccc2[N+](=O)[O-])c(O)c1	none
CCOC(=O)N=Nc1c2ccccc2c2nc3no[nH]c3nc12	DNMT1 inh 50.4
Nc1[nH]c(C(=O)c2ccccc2)c(-c2ccccc2Br)c1C(=O)c1cccs1	none (no result: DNMT1 inh)
CSc1ccc(-c2csc(N3CCC(C(N)=O)CC3)n2)cc1	none (no result: PG9 binder, DNMT1 inh, rCAG RNA binder)
COc1cccc(CNC(=O)[C@@H]2CCCN2C(=O)[C@H]2CCCCN2C(=O)c2ccc(Cl)cc2)c1	none (no result: DNMT1 inh)
O=C1CCCc2oc3c(c21)CCCC3	UHRF1 MBD2 ctr 23
COC(=O)C1(C)NC(c2cccc(C)c2)C2C(=O)N(c3ccccc3)C(=O)C21 (stereo not given)	none
CCc1ccc2[nH]cc(S(=O)(=O)c3ccc(C)c(C)c3)c(=O)c2c1	none
CCOC(=O)N1CCN(C(=O)C[C@H]2C[C@@]3(C(=O)OC)C(=C[C@H](C4CCCC4)O[C@@H]3C)N(Cc3cccc4ccccc34)C2=O)CC1	none (no result: PG9 binder, DNMT1 inh)
NC(=O)C[C@H](NC(=O)c1ccc(Cl)cc1)C(=O)OCc1ccccc1	none
CN(C)c1ccc(/C=N/N=C2/NC(=O)/C(=C/c3ccc([N+](=O)[O-])cc3)S2)cc1	DNMT1 inh 66
O=S1(=O)c2ccc(N3CCN(Cc4ccccc4F)CC3)cc2Oc2ccccc2CN1Cc1cn(Cc2ccc(C(F)(F)F)cc2)nn1	none (no result: PG9 binder, DNMT1 inh)
O=C(NC1CCCC1)C(=O)N(Cc1cccnc1)C(C(=O)NCC1CCCO1)c1ccco1 (stereo not given)	UHRF1 MBD2 ctr 26
CCCN(CC(=O)Nc1ccccc1OC)C(=O)c1ccc(S(=O)(=O)Nc2ccccc2OC)cc1	none
Cc1cc(C)c2c(-n3cccc3)c(C(=O)NNS(=O)(=O)c3ccc(Cl)cc3)sc2n1	rCAG RNA binder 35
c1ccc(-c2noc(C3CCC3)n2)nc1	UHRF1 MBD2 ctr 25
CC1=C(C(=O)N2CCOCC2)CC(CC(=O)NC2CCCCC2)C(=O)N1Cc1ccccc1 (stereo not given)	UHRF1 MBD2 ctr 22
CCCCn1nnnc1C1(C)CCC(=O)N1CCCN1CCOCC1 (stereo not given)	UHRF1 MBD2 ctr 22 (no result: DNMT1 inh)
CCOC(=O)C1=C(C)N=c2s/c(=C/c3ccc(OCC(=O)O)cc3)c(=O)n2C1c1ccc(SC)cc1 (stereo not given)	none (no result: LEDGF integ inh, PG9 binder, MBD2 inh, UHRF1 MBD2 ctr, rCAG RNA binder)
Cc1cccc(OCC(C)CN2CCC(C(O)(c3ccccc3)c3ccccc3)CC2)c1 (stereo not given)	none (no result: PG9 binder, DNMT1 inh)
CCc1ccc(/C=N/n2c(COc3ccccc3)n[nH]c2=S)cc1	none
O=C(CN(C(=O)CCC(=O)Nc1nccs1)c1ccc2c(c1)OCO2)NCc1ccccc1	none
Cc1cc(=O)[nH]c(SCC(=O)Nc2ccc(C(=O)O)cc2)n1	none
O=C(Nc1cccc(NC(=O)c2ccccc2Cl)c1)c1ccc(F)cc1	UHRF1 MBD2 ctr 27
Cc1cccc(C(=Cc2ccc([N+](=O)[O-])cc2)C(=O)O)c1	none
CC1(C)CC(=O)C=C(C#CC2CC2)C1	UHRF1 MBD2 ctr 23 (no result: DNMT1 inh)
COc1ccc(C)cc1S(=O)(=O)N(CC(=O)Nc1cccc([N+](=O)[O-])c1)c1ccccc1	UHRF1 MBD2 ctr 31
CCN(CC)c1ncnc2c1ncn2[C@H]1CN(Cc2ccc(-c3ccccc3)cc2)C[C@@H](CO)O1	none
CC1CCN(c2cc(N3CCOCC3)c([N+](=O)[O-])cc2F)CC1	none
Cc1cccc2nc(CNC(=O)C3CCC(=O)N(Cc4ccccc4F)C3)cn12 (stereo not given)	none
O=C(NC1CCCC1)c1nc(-c2ccco2)oc1-c1ccccc1	rCAG RNA binder 35 (no result: DNMT1 inh)
CNC(=O)CSc1nnc(-c2cc(C)cc(C)c2)o1	UHRF1 MBD2 ctr 67
Cc1ccc(C2CC(=O)C=C(NCc3ccccc3)C2)cc1 (stereo not given)	UHRF1 MBD2 ctr 36.4
COC(=O)[C@H](C(C)C)N(CCc1cn(CC2CCCCC2)nn1)S(=O)(=O)c1ccccc1Br	none (no result: PG9 binder, DNMT1 inh)
COc1ccc(-n2c(C)c(C(=O)O)c3cc(OC)c4ccccc4c32)cc1	none
CC(Sc1ccc(S(=O)(=O)N2CCN(C)CC2)cn1)C(=O)Nc1cccc(Cl)c1Cl (stereo not given)	none
